For the test, the system named is Caenorhabditis elegans. Kind of test: growth (movement index) relative to DMSO control, secondary screen (log2 fold change); higher = more growth (less anthelmintic activity). Conditions: 10 µM, 5 days, 20 °C, stage: L1 start. Here is the method:
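C. elegans growth assay: synchronised L1 larvae (~20 per well) in S-complete medium with HB101 E. coli were grown in 96-well plates with Pathogen Box compound at 10 µM (1% DMSO) for 5 days at 20 °C. Motility/growth was quantified by whole-plate movie imaging (INVAPP/Paragon movement index). The score is the log2 fold change of the median movement of 5 replicate wells (on different plates) relative to DMSO-only wells. The secondary screen retested the top 20 hits with the same library material (n = 5, 10 µM).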
In the case of `O=C(Nc1ccc(F)c(-c2nc3cc(-c4ccccc4)cnc3[nH]2)c1)N1CCCC1`, the “growth (log2)” value is -4.01.

Consider `O=C(Nc1ccc2c(c1)B(O)OC2)c1ccccc1C(F)(F)F`, for which the “growth (log2)” value was -7.62.

For the molecule `COC(=O)C1=C(C)NC(C)=C(C(=O)OC(C)C)C1c1cccc2nonc12` (stereo not drawn), the “growth (log2)” value was -1.42.

Turning to `CC(C)C(C(=O)Nc1ccc(S(=O)(=O)N(C)C)cc1)c1ccc(Cl)cc1` (stereo not drawn), the “growth (log2)” value was -2.66.

With `CN1CCN(c2cc(-c3ccc(F)cc3)nc(-c3ccncc3)n2)CC1`, the “growth (log2)” value is -2.12.

Take `CC(C)n1ncc2c(C(=O)NCC(c3cccs3)N3CCOCC3)cc(-c3ccccc3)nc21` (stereo not drawn): the “growth (log2)” value is -8.04.

For `O=C(Nc1cccnc1)c1c(O)c2cccc3c2n(c1=O)CC3`, the “growth (log2)” value was -4.82.

For the molecule `Clc1ccc(-n2cc(COc3ccnc4ccccc34)nn2)cc1`, the “growth (log2)” value is -2.02.

Consider `CC(C)(C)CN1C(=O)C(c2ccccc2)(c2ccccc2)N=C1N`, for which the “growth (log2)” value is -5.87.

For the molecule `COC(=O)Nc1nc2cc(C(=O)c3ccccc3)ccc2[nH]1`, the “growth (log2)” value was -5.72.

On to `CCc1ccc([C@@H]2C[C@H](C(F)(F)F)n3ncc(C(=O)NCc4ccc(OC)cc4)c3N2)cc1`, for which the “growth (log2)” value is -3.6.

In the case of `CC(=O)OCC1OC([S-])C(OC(C)=O)C(OC(C)=O)C1OC(C)=O.CCP(CC)CC.[Au+]` (stereo not drawn), the “growth (log2)” value is -7.16.

For the molecule `Cc1cc(C(=O)Nc2ccc(-c3ccccc3)cc2)no1`, the “growth (log2)” value was -6.92.

Regarding `CCOC(=O)NC(=O)c1ccsc1NC(=O)c1nc2ccccc2s1`, the “growth (log2)” value was -1.05.

In the case of `O=C(c1ccco1)N(CCCn1ccnc1)c1nc2c(Cl)cccc2s1`, the “growth (log2)” value was -3.66.

For `Nc1ccc(C(=O)Nc2ccc(-c3nc4ccccc4o3)cc2)cc1`, the “growth (log2)” value is -5.41.

As to `CC(C)n1nc(-c2cc3c(Cl)cccc3[nH]2)c2c(N)ncnc21`, the “growth (log2)” value is -1.13.

Take `O=C(Nc1nc(-c2ccccn2)cs1)C1CC1c1ccccc1F` (stereo not drawn): the “growth (log2)” value was -0.836.
